Source: PubChem BioAssay (Tox21)
Results filed as inconclusive are left out. Active and inactive are the calls of the source. Calls come from the whole dose curve; as a rule, active = well fitted activation curve with a large enough effect in the repeat runs; inconclusive = weak or mixed curves, or effect the other way; inactive = no such curve, though single readings can be large or run the other way.

Experiment: qHTS assay to identify small molecule agonists of the retinoic acid receptor (RAR) signaling pathway (AID 1159553)
Conditions: C3RL4 RARE luciferase reporter, agonist, 6 h; series mostly up to 73.3 µM; activation: at the top concentration
From the text: National Center for Advancing Translational Sciences [NCATS] NIH Chemical Genomics Center [NCGC] U.S. Environmental Protection Agency [EPA] National Institutes of Environmental Health Sciences [NIEHS] National Toxicology Program [NTP] Assay overview: All-trans Retinoic acid (atRA) is the potent natural metabolite of retinol and plays an important role in normal embryonic development and maintenance of cellular phenotype in adult animals. atRA is the activating ligand for the retinoic acid receptors (RARs) which form heterodimers with retinoid X receptors (RXRs) on the retinoic acid response element (RARE). Through activation of the RAR/RXRs nuclear receptors, atRA regulates the transcription of a large number of protein-coding genes and regulatory RNAs. Intracellular levels of atRA are controlled by the retinol signaling pathway (RSP) that regulates the biosynthesis and catabolism of atRA to maintain physiological levels. Chemicals that interfere with the RSP can cause abnormal intracellular levels of atRA and therefore are potential developmental toxicants. To assess compounds for the potential adverse effect on embryonic development through interfering with retinol signaling, a cell-based RARE luciferase reporter gene assay was used. C3RL4 cell line (OARSA/CFSAN/FDA, Laurel, MD) was used to screen Tox21 10K compound library for identifying activators of the RSP.
Assay Protocol Summary: C3RL4 cells were seeded at 1,000/well in 5 uL of assay medium into white solid 1,536-well tissue culture plates (Greiner Bio-One North America Inc. Monroe, NC) using a Multidrop Combi (Thermo Scientific, Waltham, MA) dispenser. After incubation at 37 C and 5% CO2 for an overnight, 23 nL of compounds dissolved in DMSO, positive control or DMSO only were transferred by a Pintool station (Kalypsys, San Diego, CA). After 6 hr incubation at 37 C and 5% CO2, 5 uL of Amplite Luciferase reagent (AAT Bioquest Inc. Sunnyvale, CA) was added to each assay plate using a Flying Reagent Dispenser (FRD) (Aurora Discovery, San Diego, CA). Luminescence was quantified on a ViewLux plate reader (PerkinElmer, Waltham, MA) after 30 min incubation at room temperature.
% is set by controls: 0 for no effect and ±100 for the full control effect; potency is the fitted concentration of half-maximal effect.

| SMILES | activation | Potency |
| --- | --- | --- |
| Oc1cccc2[nH]ccc12 | -0.541% (inactive) |  |
| CCN(CC)CCOC(=O)C(c1ccccc1)c1ccccc1 | -0.735% (inactive) |  |
| CC[C@H]1OC(=O)[C@H](C)[C@@H](O[C@H]2C[C@@](C)(OC)[C@@H](O)[C@H](C)O2)[C@H](C)[C@@H](O[C@@H]2O[C@H](C)C[C@H](N(C)C)[C@H]2O)[C@](C)(O)C[C@@H](C)/C(=N\OCOCCOC)[C@H](C)[C@@H](O)[C@]1(C)O | -4.41% (inactive) |  |
| BrC(Br)C(Br)Br | 0.336% (inactive) |  |
| CCCCCCOC(=O)CCCCC | 1.5% (inactive) |  |
| O=C(O)/C=C/c1ccc(O)c(O)c1 | 2.64% [at 94.8 µM] (inactive) |  |
| Cc1c[nH]c2ccccc12 | 1.27% (inactive) |  |
| C=C(C)c1ccccc1 | 0.865% (inactive) |  |
| COC(OC)OC | -1.65% (inactive) |  |
| CC[C@H]1OC(=O)[C@H](C)[C@@H](O[C@H]2C[C@@](C)(OC)[C@@H](O)[C@H](C)O2)[C@H](C)[C@@H](O[C@@H]2O[C@H](C)C[C@H](N(C)C)[C@H]2O)[C@](C)(O)C[C@@H](C)CN(C)[C@H](C)[C@@H](O)[C@]1(C)O | -5.38% (inactive) |  |
| CC(C)N=C=NC(C)C | 0.597% (inactive) |  |
| CC(=O)N[C@@H](Cc1ccc(O)cc1)C(=O)O | 0.609% (inactive) |  |
| CC(C)C1CCC(C(=O)N[C@H](Cc2ccccc2)C(=O)O)CC1 (stereo not given in full) | -8.04% (inactive) |  |
| CCCCCCCCCCCCCCN(C)C | -1.23% [at 34.3 µM] (inactive) |  |
| c1ccc(CCCc2ccncc2)cc1 |  | 68.6 µM (active) |
| CCN(CC)CCOc1ccccc1C(=O)CCc1ccccc1 | 0.106% (inactive) |  |
| CCCCCCCCCCCCCCCCCC(=O)OCC(CC)CCCC (stereo not given) | 6.23% (inactive) |  |
| COC(=O)c1sccc1S(N)(=O)=O | -0.0779% (inactive) |  |
| CC1CCc2nccnc21 (stereo not given) | -1.25% (inactive) |  |
| CN1C(CSCC(F)(F)F)Nc2cc(Cl)c(S(N)(=O)=O)cc2S1(=O)=O (stereo not given) | -1.48% (inactive) |  |

| SMILES | activation | Potency |
| --- | --- | --- |
| CCN(CC)C(=O)N1CCN(C)CC1 | 1.04% (inactive) |  |
| CC(C)c1ccc(C#N)cc1 | -1.96% (inactive) |  |
| CC(C)c1ccc(C(=O)N=C(N)N)cc1S(C)(=O)=O | -2.93% (inactive) |  |
| O=C(O)c1ccc(O)cc1O | -0.373% [at 94.8 µM] (inactive) |  |
| COC(CC(C)CCCC(C)(C)O)OC (stereo not given) | 1.32% (inactive) |  |
| COC1CCC=CO1 (stereo not given) | 0.158% [at 94.8 µM] (inactive) |  |
| CC1CCC(C(C)CS)CC1S (stereo not given) | 0.159% (inactive) |  |
| CC(CN(CCN(CC(C)OCCO)CC(C)OCCO)CC(C)OCCO)OCCO (stereo not given) | -3.92% [at 94.8 µM] (inactive) |  |
| CCOC(=O)C(C)O (stereo not given) | 0.213% [at 94.8 µM] (inactive) |  |
| COc1ccc(/C=C/C(=O)c2ccc(OC)cc2OC)cc1 |  | 29.8 µM (active) |
| C1CCCCC1 | -0.0661% [at 94.8 µM] (inactive) |  |
| CCCCCCCCCCCC(=O)OCC(O)CO (stereo not given) | 1.1% (inactive) |  |
| CC(=O)OCCC1CCCCC1 | -1.09% (inactive) |  |
| Cc1ccc2c(c1)CCCN2 | 0.184% (inactive) |  |
| FC(F)(F)C(F)(F)C(F)(F)C(F)(F)CCI | -0.896% [at 34.3 µM] (inactive) |  |
| O=C1NC(=O)c2cccc3cccc1c23 | -2.04% (inactive) |  |
| C=Cc1ccc(OC(C)=O)cc1 | 2.05% (inactive) |  |
| CCOC(=O)c1c(N)sc2c1CCN(Cc1ccccc1)C2 | 1.16% (inactive) |  |
| CC(C)(C)NCC(O)COc1cccc2c1C[C@H](O)[C@H](O)C2 (stereo not given in full) | 0.815% (inactive) |  |
| Nc1nc2ccc(OC(F)(F)F)cc2s1 |  | 9.44 µM (active) |
